# Assay outcomes from PubChem.
# Only some compounds are listed: those with a hit (about 2.1% of all), similar ones and a draw of the others.
# FUS yeast rescue – FUS proteinopathy suppression in yeast; S. cerevisiae FUS-expressing, growth rescue, OD600, 24 h; Potency, µM (series often up to 76.6 µM), usual class: activators; hit rate 0.24% among 390,000; AID 1347120; further: nearly all actives have a fitted effect of over 55% in size
#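 Restored growth of FUS-toxic S. cerevisiae, read as 600 nm absorbance after 24 h at 30C in galactose medium (starting OD 0.005). Controls CP55940 and DMSO.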
# Abeta yeast res – restores growth of yeast expressing A-beta42 peptide. yeast expressing A-beta42, growth rescue, OD600, 48 h; response scale: 0% DMSO, 100% iron-clioquinol control. AID 1347071. Potency, µM (top dose mostly 46.1 µM), most hits filed as activators. hit rate 0.063% among 410,000; further: nearly all actives have a fitted effect of over 55% in size
#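 Yeast A-beta toxicity model in growth medium with pinned compounds, 48 h at 30 C; growth read as absorbance at 600 nm. Normalized to FeCl3/clioquinol equimolar mix (positive) and DMSO (negative).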
# aSyn yeast inh – rescues yeast growth from alpha-synuclein toxicity; Yeast expressing alpha-synuclein, growth rescue, BacTiter-Glo, 24 h; hit rate 0.14% among 370,000; Potency, µM (doses to about 46.1 µM), hits mostly activators; further: nearly all actives have a fitted effect of over 65% in size
#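 Galactose-induced alpha-syn yeast (OD600=0.02, raffinose-pregrown) + pinned cpd, 24 hr, 30 deg C; growth by BacTiter-Glo luminescence. Growth restoration scores as activation.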
# TDP43 rescue – inhibitors of TDP-43 toxicity in yeast; AID 652104; hit rate 1.8% among 410,000; TDP-43 expressing yeast growth rescue, BacTiter-Glo, 24 h; Potency, µM (top dose mostly 46.1 µM), most hits filed as activators; further: nearly all actives have a fitted effect of over 50% in size
#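 In this qHTS, compounds that restore growth of yeast expressing TDP-43 appear as activators. Cells (OD600=0.02, galactose medium, raffinose-pregrown) are incubated with compound 24 hr at 30 deg C and growth is quantified by BacTiter-Glo.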
# Hits are given with their value; . = inactive; ? = inconclusive; / = not tested or not shown; [ ] = dose if it differs, or a comment. The call rests on the fitted dose curve; in most records, active means well fitted curve in the direction sought with a large enough effect; inconclusive means small, poorly fitted or top-dose-only effect, or another doubt; inactive means no such curve, though single readings can be large; an effect the other way counts as inactive or inconclusive.
SMILES,FUS yeast rescue,Abeta yeast res,aSyn yeast inh,TDP43 rescue
Cc1cc(OCc2cc(C(=O)N(C)C3CCOC3)no2)cc(C)c1Cl (stereo not drawn),.,.,.,13µM
CS/C(N)=N/C(=S)Nc1cccc(Cl)c1,.,13µM,.,?
NC(=O)c1ccc(-n2nnnc2Oc2ccccc2)cc1,.,.,.,.
COC(=O)c1ccc2nc(-c3ccco3)c(Cc3ccc(C)cc3)n2c1,.,.,?,20µM
Cc1cc(C)nc(Nc2cccc(Cl)c2)n1,.,.,.,8.9µM
ON=C1c2ccccc2-c2ccc(Br)cc21,/,.,.,3.16µM
Cc1cc(C)c2ccc(NN)nc2c1O,.,.,.,.
O=C(CCNc1cc(Cl)cc(Cl)c1)c1cccs1,.,.,.,10µM
Cc1ccc(-c2nc(CS(=O)CC(=O)N3CCN(c4cccc(Cl)c4)CC3)c(C)o2)cc1 (stereo not drawn),?,.,/,31.6µM
COc1ccc(-n2ccnc2SCC(=O)Nc2ccccc2)cc1,.,.,.,.
CCC(=O)c1cc2c(cc1NC(=O)c1ccccc1F)OCCO2,.,.,.,.
CCOc1ccc(C(=O)O/N=C(\N)c2ccccn2)cc1OCC,.,.,.,32µM
Cc1cc(NC(=O)c2cc(-c3ccncc3)nc3ccccc23)ccc1Br,/,.,.,17.8µM
COC(=O)CSc1nnc(-c2cc(-c3ccccc3)n[nH]2)n1N,.,/,/,/
O=C(COC(=O)c1cccc2ccccc12)NCC1CCCO1 (stereo not drawn),.,.,.,.
COC(=O)c1ccc(C2C=C(c3ccc(Cl)cc3)Nc3nc4ccccc4n32)cc1 (stereo not drawn),.,.,/,10µM
Cc1nc(Nc2cccc(Cl)c2)c2oc3ccccc3c2n1,.,.,.,16µM
COc1ccc(-c2nnc(SCc3ccccc3F)o2)cc1,.,.,.,11µM
O=C(Nc1ccccn1)c1cccc(S(=O)(=O)N2CCCc3ccccc32)c1,.,.,.[1.84 µM],25.1µM
CC(=O)Nc1ccc(/C=C2\CCc3ccccc3C2=O)cc1,.,.,.,35µM
Clc1ccccc1C1CC(c2ccccc2)=Nc2ccccc2N1 (stereo not drawn),.,.,.,?
COc1ccc(CCn2c(N)c(C(=O)NCc3ccco3)c3nc4ccccc4nc32)cc1,/,.,.,.
Cc1cccc(Cn2c(-c3cccs3)nc3ccccc32)c1,.,.,.,.
CC(C)(C)OC(=O)N1CCc2onc(-c3ccc(Br)cc3)c2C1=O,.,.,.,?
O=C(N/N=C/c1ccc(OCc2ccccc2)cc1)c1cc[n+](Cc2ccccc2)cc1,.,.,.,20µM
SMILES,FUS yeast rescue,Abeta yeast res,aSyn yeast inh,TDP43 rescue
Cc1nc2cc(NCc3nc4ccccc4n3Cc3ccccc3)ccc2n1C,/,.,.,.
Cc1cc(/C=C2\NC(=S)N(C)C2=O)ccc1N1CCCC1,.,.,.,.[0.397 µM]
C/C=C/C=C/C(=O)OC(C)C(=O)Nc1cc([N+](=O)[O-])ccc1OC (stereo not drawn),.,.,.,13µM
COc1ccc(-n2c(SCC(=O)Nc3cc(C)c(NC(=O)c4ccccc4)cc3OC)nnc2-c2ccco2)cc1,11µM,/,/,/
O=c1cc(-c2ccccc2)[nH]c2cc(Cl)ccc12,.,.,.,.
CCc1ccc(NC(=O)N(Cc2ccc(C)cc2)Cc2cccn2-c2nnc(N3CCCC3=O)s2)cc1,?,.,/,.
Cc1ccccc1NCc1ccc([N+](=O)[O-])s1,.,.,.,11.2µM
COc1cccc(C(O)c2nc(-c3ccccc3C)cs2)c1 (stereo not drawn),.,.,.,?
Cc1ccc(OCc2nc(C#N)c(NCc3ccco3)o2)cc1,.,.,.,11.2µM
O=C1[C@@H]2CSC(c3ccc(C(F)(F)F)cc3)N2C(=O)N1c1ccccc1 (stereo partly drawn),.,.,/,13µM
Cc1ccc(SCCN2CCC(NC(=O)OCc3ccccc3)CCC2=O)cc1 (stereo not drawn),?,.,.,.
Cc1csc(NC(=O)c2ccc(C)c([N+](=O)[O-])c2)n1,/,.,.,20µM
CCn1cc(C(=O)NCc2ccco2)c(=O)c2cc(S(=O)(=O)N3CCCCCC3)ccc21,?,.,.,.
COc1cccc(OCc2nc3ccccc3n2Cc2ccccc2C)c1,.,?,/,22µM
Cc1ccccc1OCCC(=O)Nc1ccc(F)c(Cl)c1,.,.,.,14µM
Cc1noc2ncnc(Sc3ccc(Cl)cc3)c12,.,.,.,6.3µM
COc1ccc2c(c1OC)C(=O)N1N=C(c3ccc(Br)cc3)CC21 (stereo not drawn),.,.,.,20µM
Cn1c(SCC(=O)Nc2ccccc2-c2ccccc2)nnc1-c1ccccc1,.,/,/,/
Cn1c(=O)c(Sc2ccccc2)c(O)c2ccccc21,.,.,.,13µM
Clc1ccc2nc(-c3ccncc3)cc(-c3ccccc3)c2c1,.,.,.,.
COc1ccc(CC(=O)Nc2cccc(-c3nnc(-c4ccco4)o3)c2)cc1,.,.,.,.
Nc1nc(Cl)cc(Nc2ccccc2Cl)n1,.,.,.,.
CCSc1nnc(NC(=O)CSc2nccn2-c2cc(C)cc(C)c2)s1,.,.,.,.
COC(=O)c1ccc(CSc2nnc(-c3c[nH]c4ccccc34)n2-c2ccccc2)cc1,.,.,.,.
O=C(COc1ccc(Cl)cc1)NCC(c1cccs1)S(=O)(=O)c1ccc(F)cc1 (stereo not drawn),.,.,/,?
SMILES,FUS yeast rescue,Abeta yeast res,aSyn yeast inh,TDP43 rescue
COCCCNC(=O)CN1C(=O)C2CCCCN2C(=O)c2ccccc21 (stereo not drawn),.,/,/,/
CCCN1C(=O)/C(=C/c2ccc(OCC(=O)OCC)cc2)NC1=S,22µM,.,.,.
CCNc1nc(Cl)nc(NC2CCCCC2)n1,.,.,.,12.6µM
Cc1cccc(N2CCN(C(=O)COc3ccc4c(c3)CCC4)CC2)c1C,/,.,.,.
Cc1nc([N+](=O)[O-])cn1CC(O)c1ccc2c(c1)OCO2 (stereo not drawn),/,/,.,/
CCOC(=O)/C=C1\SCC(=O)N1CCOc1cccc(Br)c1,.,.,.,16µM
Cn1c(SC/C=C/c2ccccc2)nnc1-c1cccs1,.,.,.,18µM
Cc1cccc(CN2C(=O)c3ccccc3Sc3ccc(C(=O)NCc4ccco4)cc32)c1,.,.,/,.
CCCCc1ccc(NC(=O)CN(C)CC(=O)Nc2ccccc2Cl)cc1,35µM,?,.,.
Cc1csc(NC(=O)Cc2ccc(Cl)cc2)n1,.,.,.,?
COc1cc(/C=C/C(=O)OCC(=O)NCCC2=CCCCC2)ccc1O,.,.,.,.
Cc1ccc(CSc2ccc3nnc(-c4ccccn4)n3n2)cc1,.,.,.,20µM
CCC[C@H]1[C@@H](OC(=O)NCc2ccc(C)o2)CC[C@@]23CCCN2C(=O)CCC[C@@H]13,.,/,/,/
Cc1ccc(C)c(Cn2c(-c3cccs3)nc3ccccc32)c1,.,.,/,20µM
